Experimental data from the supplement of paper PMC10849652.
Of roughly 7,900 targets only a part is listed; those with a hit were picked by preference. About 0.6% of all pairs of compound and target were hits.

Experiments:
Assay in all cases: log2 fold change, soluble protein after heating vs DMSO (PISA); higher = thermal stabilisation; K562 cells, 10 uM, 30 min; active = over 0.2 and 3.5 SD of the protein, either way, in both replicates (recomputed)
[1] = compound: COC1=CC=C(C=C1)CN2C=CC3=C2C=C(C=C3)C(=O)NO
Method in brief: (§1)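 K562 cells at 2×10^6 cells/mL were treated for 30 min with 10 μM compound, and aliquots were heated for 3 min over 48°C-58°C before pooling. Extraction used PBS with 0.5% NP-40 at 4°C, and soluble protein was the supernatant after 21,000xg for 90 min, measured by TMTpro 16plex LC-MS/MS with channel sums equalised. Thermal stability values, relative to control samples and from duplicates, are log2 fold changes.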

filanesib = compound: CON(C)C(=O)N1N=C(c2cc(F)ccc2F)S[C@@]1(CCCN)c1ccccc1 [filanesib]
Method in brief: as §1

zotarolimus = compound: CO[C@H]1C[C@@H]2CC[C@@H](C)[C@@](O)(O2)C(=O)C(=O)N2CCCC[C@H]2C(=O)O[C@H]([C@H](C)C[C@@H]2CC[C@H](n3cnnn3)[C@H](OC)C2)CC(=O)[C@H](C)/C=C(\C)[C@@H](O)[C@@H](OC)C(=O)[C@H](C)C[C@H](C)/C=C/C=C/C=C/1C [zotarolimus]
Method in brief: as §1

idasanutlin = compound: COc1cc(C(=O)O)ccc1NC(=O)[C@@H]1N[C@@H](CC(C)(C)C)[C@](C#N)(c2ccc(Cl)cc2F)[C@H]1c1cccc(Cl)c1F [idasanutlin]
Method in brief: as §1

alisertib = compound: COc1cc(Nc2ncc3c(n2)-c2ccc(Cl)cc2C(c2c(F)cccc2OC)=NC3)ccc1C(=O)O [alisertib]
Method in brief: as §1

[2] = compound: COc1cc2nc(-c3cc(F)ccc3O)nc(N[C@@H]3CNC[C@H]3C(C)(C)O)c2cc1OC
Method in brief: as §1

gefitinib = compound: COc1cc2ncnc(Nc3ccc(F)c(Cl)c3)c2cc1OCCCN1CCOCC1 [gefitinib]
Method in brief: as §1

[3] = compound: COc1cccc2cc(-c3nc([C@H]4CC[C@H](C(=O)O)CC4)n4ncnc(N)c34)[nH]c12
Method in brief: as §1

lapatinib = compound: CS(=O)(=O)CCNCc1ccc(-c2ccc3ncnc(Nc4ccc(OCc5cccc(F)c5)c(Cl)c4)c3c2)o1 [lapatinib]
Method in brief: as §1

pictilisib = compound: CS(=O)(=O)N1CCN(Cc2cc3nc(-c4cccc5[nH]ncc45)nc(N4CCOCC4)c3s2)CC1 [pictilisib]
Method in brief: as §1

[4] = compound: CS(=O)(=O)c1ccc(-c2cnc(N)c(C(=O)Nc3ccccc3)n2)cc1
Method in brief: as §1

crizotinib = compound: C[C@@H](Oc1cc(-c2cnn(C3CCNCC3)c2)cnc1N)c1c(Cl)ccc(F)c1Cl [crizotinib]
Method in brief: as §1

[5] = compound: C[C@@H]1COCCN1C2=NC(=NC(=C2)C3(CC3)S(=O)(=O)C)C4=C5C=CNC5=CC=C4
Method in brief: as §1

[6] = compound: C[C@H](C1=CC=C(C=C1)C(=O)NC2=C3C=CNC3=NC=C2)N
Method in brief: as §1

duvelisib = compound: C[C@H](Nc1ncnc2nc[nH]c12)c1cc2cccc(Cl)c2c(=O)n1-c1ccccc1 [duvelisib]
Method in brief: as §1

gandotinib = compound: Cc1cc(Nc2cc(CN3CCOCC3)c3nc(C)c(Cc4ccc(Cl)cc4F)n3n2)n[nH]1 [gandotinib]
Method in brief: as §1

tozasertib = compound: Cc1cc(Nc2cc(N3CCN(C)CC3)nc(Sc3ccc(NC(=O)C4CC4)cc3)n2)n[nH]1 [tozasertib]
Method in brief: as §1

[7] = compound: Cc1cc(SCc2sc(-c3ccc(C(F)(F)F)cc3)nc2C)ccc1OCC(=O)O
Method in brief: as §1

doramapimod = compound: Cc1ccc(-n2nc(C(C)(C)C)cc2NC(=O)Nc2ccc(OCCN3CCOCC3)c3ccccc23)cc1 [doramapimod]
Method in brief: as §1

ispinesib = compound: Cc1ccc(C(=O)N(CCCN)[C@@H](c2nc3cc(Cl)ccc3c(=O)n2Cc2ccccc2)C(C)C)cc1 [ispinesib]
Method in brief: as §1

Measured: log2 fold change

RBM12 (UniProt Q9NTZ6)
inactive: [1] 0.112 | filanesib -0.033 | zotarolimus 0.021 | idasanutlin -0.039 | alisertib 0.023 | [2] -0.014 | gefitinib 0.032 | [3] 0.023 | lapatinib -0.012 | pictilisib -0.019 | [4] 0.079 | crizotinib 0.005 | [5] 0.16 | [6] -0.109 | duvelisib 0.011 | gandotinib -0.132 | tozasertib 0.04 | [7] 0.1 | doramapimod -0.076 | ispinesib 0.008

RAB8B (UniProt Q92930)
UniProt Q92930, sequence (Q92930 whole entry, looked up): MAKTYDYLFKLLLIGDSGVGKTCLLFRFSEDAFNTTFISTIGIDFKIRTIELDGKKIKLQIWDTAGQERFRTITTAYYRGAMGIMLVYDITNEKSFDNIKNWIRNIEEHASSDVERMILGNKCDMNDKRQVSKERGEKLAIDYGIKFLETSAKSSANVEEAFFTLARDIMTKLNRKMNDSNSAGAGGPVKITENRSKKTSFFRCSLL
inactive: [1] 0.258 | filanesib -0.076 | zotarolimus 0.045 | idasanutlin -0.017 | alisertib -0.035 | [2] -0.064 | gefitinib 0.021 | [3] -0.076 | lapatinib 0.023 | pictilisib -0.096 | [4] -0.212 | crizotinib 0 | [5] -0.046 | [6] -0.345 | duvelisib -0.028 | gandotinib -0.086 | tozasertib -0.076 | [7] 0.005 | doramapimod 0.034 | ispinesib 0.01

SCAF11 (UniProt Q99590)
inactive: [1] 0.365 | filanesib 0.141 | zotarolimus -0.029 | idasanutlin 0.054 | alisertib -0.1 | [2] -0.028 | gefitinib -0.013 | [3] -0.071 | lapatinib 0.156 | pictilisib -0.382 | [4] 0.021 | crizotinib -0.06 | [5] -0.069 | [6] 0.229 | duvelisib -0.069 | gandotinib 0.543 | tozasertib -0.037 | [7] -0.106 | doramapimod -0.05 | ispinesib -0.012

RBM33 (UniProt Q96EV2)
UniProt Q96EV2, sequence (Q96EV2 whole entry, looked up): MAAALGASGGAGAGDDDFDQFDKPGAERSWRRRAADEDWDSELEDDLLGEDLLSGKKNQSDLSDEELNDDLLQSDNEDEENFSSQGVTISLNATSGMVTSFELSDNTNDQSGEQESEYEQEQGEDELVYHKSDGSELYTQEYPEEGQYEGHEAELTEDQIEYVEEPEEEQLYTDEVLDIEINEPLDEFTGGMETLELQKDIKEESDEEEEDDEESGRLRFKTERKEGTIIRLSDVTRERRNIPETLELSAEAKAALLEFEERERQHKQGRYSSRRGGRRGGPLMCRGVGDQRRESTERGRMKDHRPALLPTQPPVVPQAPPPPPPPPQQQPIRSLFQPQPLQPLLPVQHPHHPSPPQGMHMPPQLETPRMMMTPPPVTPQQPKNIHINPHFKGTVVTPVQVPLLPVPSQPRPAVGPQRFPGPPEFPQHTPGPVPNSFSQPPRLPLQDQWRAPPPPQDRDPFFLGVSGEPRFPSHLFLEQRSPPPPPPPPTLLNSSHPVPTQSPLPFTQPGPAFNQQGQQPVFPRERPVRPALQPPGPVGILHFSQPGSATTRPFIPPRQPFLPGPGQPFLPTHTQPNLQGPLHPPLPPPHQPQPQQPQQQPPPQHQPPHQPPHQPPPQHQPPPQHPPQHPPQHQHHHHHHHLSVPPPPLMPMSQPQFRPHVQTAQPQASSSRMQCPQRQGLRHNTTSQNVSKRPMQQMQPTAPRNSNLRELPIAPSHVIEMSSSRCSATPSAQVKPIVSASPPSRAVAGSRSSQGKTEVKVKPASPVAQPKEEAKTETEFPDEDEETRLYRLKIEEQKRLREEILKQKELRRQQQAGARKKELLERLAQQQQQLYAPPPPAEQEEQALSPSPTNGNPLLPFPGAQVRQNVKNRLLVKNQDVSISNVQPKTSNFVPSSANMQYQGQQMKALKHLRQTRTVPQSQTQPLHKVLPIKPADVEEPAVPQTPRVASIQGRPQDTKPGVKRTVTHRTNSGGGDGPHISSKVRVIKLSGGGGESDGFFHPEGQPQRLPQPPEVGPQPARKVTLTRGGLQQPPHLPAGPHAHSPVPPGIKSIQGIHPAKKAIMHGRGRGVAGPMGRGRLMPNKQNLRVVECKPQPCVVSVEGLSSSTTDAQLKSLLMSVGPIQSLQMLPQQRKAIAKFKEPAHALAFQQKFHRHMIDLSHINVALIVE
inactive: [1] 0.134 | filanesib 0.013 | zotarolimus 0.03 | idasanutlin 0.042 | alisertib -0.031 | [2] -0.078 | gefitinib 0.035 | [3] -0.028 | lapatinib 0.008 | pictilisib -0.044 | [4] -0.01 | crizotinib 0.058 | [5] -0.063 | [6] -0.077 | duvelisib 0.016 | gandotinib 0.03 | tozasertib -0.019 | [7] 0.043 | doramapimod -0.022 | ispinesib -0.085

RPA1 (UniProt P27694)
UniProt P27694, sequence (P27694 whole entry, looked up): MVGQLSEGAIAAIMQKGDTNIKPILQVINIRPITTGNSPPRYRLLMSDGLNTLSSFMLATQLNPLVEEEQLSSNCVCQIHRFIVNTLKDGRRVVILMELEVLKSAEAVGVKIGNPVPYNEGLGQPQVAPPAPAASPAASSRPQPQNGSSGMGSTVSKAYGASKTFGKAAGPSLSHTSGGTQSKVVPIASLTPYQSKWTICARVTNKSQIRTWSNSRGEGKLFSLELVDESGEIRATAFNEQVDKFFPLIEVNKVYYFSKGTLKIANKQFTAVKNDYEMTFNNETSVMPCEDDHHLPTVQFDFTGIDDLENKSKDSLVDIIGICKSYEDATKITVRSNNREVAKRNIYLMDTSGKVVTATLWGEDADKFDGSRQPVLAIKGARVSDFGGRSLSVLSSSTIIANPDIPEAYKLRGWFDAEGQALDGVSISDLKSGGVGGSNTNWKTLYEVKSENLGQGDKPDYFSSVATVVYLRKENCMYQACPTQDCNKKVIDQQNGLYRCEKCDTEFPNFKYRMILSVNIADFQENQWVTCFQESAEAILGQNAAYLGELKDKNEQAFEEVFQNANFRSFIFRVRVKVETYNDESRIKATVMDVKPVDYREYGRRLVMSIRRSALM
inactive: [1] 0.053 | filanesib -0.006 | zotarolimus 0.018 | idasanutlin -0.042 | alisertib 0.027 | [2] 0.049 | gefitinib -0.001 | [3] -0.133 | lapatinib 0.006 | pictilisib -0.088 | [4] -0.028 | crizotinib -0.019 | [5] -0.199 | [6] 0.036 | duvelisib -0.035 | gandotinib -0.103 | tozasertib 0.015 | [7] 0.022 | doramapimod -0.05 | ispinesib 0.004

RSRC1 (UniProt Q96IZ7)
UniProt Q96IZ7, sequence (Q96IZ7 whole entry, looked up): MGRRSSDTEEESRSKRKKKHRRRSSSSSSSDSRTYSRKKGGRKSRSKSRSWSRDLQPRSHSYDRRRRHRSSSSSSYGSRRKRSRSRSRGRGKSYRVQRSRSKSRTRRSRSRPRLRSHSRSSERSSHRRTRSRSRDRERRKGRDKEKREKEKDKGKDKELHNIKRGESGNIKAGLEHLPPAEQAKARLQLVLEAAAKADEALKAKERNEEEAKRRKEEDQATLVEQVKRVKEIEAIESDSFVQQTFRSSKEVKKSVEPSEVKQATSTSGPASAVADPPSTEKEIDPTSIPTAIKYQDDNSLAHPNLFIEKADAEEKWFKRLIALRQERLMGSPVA
active: [6] -0.386
inactive: [1] 0.136 | filanesib -0.003 | zotarolimus 0.033 | idasanutlin -0.004 | alisertib -0.084 | [2] -0.024 | gefitinib 0.024 | [3] 0.001 | lapatinib 0.041 | pictilisib 0.101 | [4] 0.007 | crizotinib -0.059 | [5] 0.027 | duvelisib 0.086 | gandotinib 0.176 | tozasertib -0.079 | [7] -0.034 | doramapimod 0.051 | ispinesib 0.037

RCC1 isoform 2 (UniProt P18754)
UniProt P18754, sequence (P18754 whole entry, looked up): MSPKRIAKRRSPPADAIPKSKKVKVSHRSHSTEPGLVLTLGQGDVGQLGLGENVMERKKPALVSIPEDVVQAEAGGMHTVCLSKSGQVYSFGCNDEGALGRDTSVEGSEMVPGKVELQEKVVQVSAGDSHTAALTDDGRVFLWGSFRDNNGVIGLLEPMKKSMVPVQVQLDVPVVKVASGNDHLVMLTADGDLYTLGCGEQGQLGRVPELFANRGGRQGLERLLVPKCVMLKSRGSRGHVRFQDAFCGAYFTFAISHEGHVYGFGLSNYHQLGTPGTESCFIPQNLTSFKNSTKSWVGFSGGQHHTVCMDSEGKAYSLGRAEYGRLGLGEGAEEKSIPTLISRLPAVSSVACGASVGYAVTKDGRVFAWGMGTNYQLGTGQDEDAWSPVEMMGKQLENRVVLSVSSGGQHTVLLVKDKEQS
inactive: [1] 0.106 | filanesib -0.058 | zotarolimus 0.083 | idasanutlin 0 | alisertib 0.022 | [2] -0.038 | gefitinib 0.087 | [3] 0.021 | lapatinib 0 | pictilisib -0.005 | crizotinib -0.032 | [5] 0.13 | [6] -0.04 | duvelisib 0.158 | gandotinib -0.1 | tozasertib -0.002 | [7] 0.154 | doramapimod -0.008 | ispinesib -0.007
active: [4] 0.418

RETREG3 (UniProt Q86VR2)
UniProt Q86VR2, sequence (Q86VR2 whole entry, looked up): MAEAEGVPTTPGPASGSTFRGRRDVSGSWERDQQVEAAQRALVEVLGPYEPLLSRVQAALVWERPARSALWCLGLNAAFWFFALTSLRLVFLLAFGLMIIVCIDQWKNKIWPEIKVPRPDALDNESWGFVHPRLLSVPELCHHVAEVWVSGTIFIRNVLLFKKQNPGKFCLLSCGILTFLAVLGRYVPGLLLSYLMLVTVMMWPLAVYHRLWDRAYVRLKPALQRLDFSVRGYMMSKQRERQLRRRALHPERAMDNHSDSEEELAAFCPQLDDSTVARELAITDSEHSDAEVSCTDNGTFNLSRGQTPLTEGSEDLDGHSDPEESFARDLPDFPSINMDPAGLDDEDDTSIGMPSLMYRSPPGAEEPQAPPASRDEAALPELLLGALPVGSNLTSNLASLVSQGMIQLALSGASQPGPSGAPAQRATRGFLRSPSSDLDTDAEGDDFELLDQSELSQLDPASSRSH
inactive: [1] -0.038 | filanesib -0.136 | zotarolimus -0.053 | idasanutlin -0.008 | alisertib 0.029 | [2] -0.141 | gefitinib 0.035 | [3] 0.106 | lapatinib 0.037 | pictilisib 0.102 | [4] 0.016 | crizotinib -0.076 | [5] 0.081 | [6] 0.024 | duvelisib 0.005 | gandotinib 0.007 | tozasertib 0.006 | [7] 0.033 | doramapimod -0.052
active: ispinesib -0.459

RPS13 (UniProt P62277)
inactive: [1] -0.132 | filanesib 0.394 | zotarolimus 0.015 | idasanutlin 0.145 | alisertib -0.164 | [2] -0.012 | gefitinib -0.051 | [3] -0.316 | lapatinib 0.117 | pictilisib -0.226 | [4] -0.053 | crizotinib 0.076 | [5] -0.548 | [6] 0.403 | duvelisib -0.201 | gandotinib 0.296 | tozasertib 0.021 | [7] -0.013 | doramapimod 0.247 | ispinesib -0.195

RPL31 (UniProt P62899)
inactive: [1] -0.084 | filanesib 0.277 | zotarolimus -0.013 | idasanutlin 0.151 | alisertib -0.118 | [2] -0.013 | gefitinib -0.075 | [3] -0.25 | lapatinib 0.103 | pictilisib -0.092 | [4] -0.08 | crizotinib 0.079 | [5] -0.56 | [6] 0.396 | duvelisib -0.158 | gandotinib 0.35 | tozasertib 0.029 | [7] -0.001 | doramapimod 0.173 | ispinesib -0.167

SH3GL1 (UniProt Q99961)
UniProt Q99961, sequence (Q99961 whole entry, looked up): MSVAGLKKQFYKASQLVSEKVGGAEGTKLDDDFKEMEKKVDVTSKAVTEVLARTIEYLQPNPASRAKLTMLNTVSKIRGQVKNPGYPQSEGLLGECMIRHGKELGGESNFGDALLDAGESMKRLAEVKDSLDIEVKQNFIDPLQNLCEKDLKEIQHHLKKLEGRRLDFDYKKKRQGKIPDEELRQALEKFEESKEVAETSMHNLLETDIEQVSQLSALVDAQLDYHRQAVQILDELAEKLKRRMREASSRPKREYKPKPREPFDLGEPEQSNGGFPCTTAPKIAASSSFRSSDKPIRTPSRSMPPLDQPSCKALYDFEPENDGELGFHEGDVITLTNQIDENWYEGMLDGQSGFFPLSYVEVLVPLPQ
inactive: [1] 0.046 | filanesib -0.047 | zotarolimus 0.062 | idasanutlin 0 | alisertib 0.012 | [2] 0 | gefitinib -0.029 | [3] -0.048 | lapatinib -0.008 | pictilisib -0.005 | [4] 0.067 | crizotinib -0.144 | [5] 0.024 | [6] 0.062 | duvelisib 0.019 | gandotinib -0.031 | tozasertib 0.045 | [7] 0.103 | doramapimod 0.007 | ispinesib -0.156

RCOR1 (UniProt Q9UKL0)
UniProt Q9UKL0, sequence (Q9UKL0 whole entry, looked up): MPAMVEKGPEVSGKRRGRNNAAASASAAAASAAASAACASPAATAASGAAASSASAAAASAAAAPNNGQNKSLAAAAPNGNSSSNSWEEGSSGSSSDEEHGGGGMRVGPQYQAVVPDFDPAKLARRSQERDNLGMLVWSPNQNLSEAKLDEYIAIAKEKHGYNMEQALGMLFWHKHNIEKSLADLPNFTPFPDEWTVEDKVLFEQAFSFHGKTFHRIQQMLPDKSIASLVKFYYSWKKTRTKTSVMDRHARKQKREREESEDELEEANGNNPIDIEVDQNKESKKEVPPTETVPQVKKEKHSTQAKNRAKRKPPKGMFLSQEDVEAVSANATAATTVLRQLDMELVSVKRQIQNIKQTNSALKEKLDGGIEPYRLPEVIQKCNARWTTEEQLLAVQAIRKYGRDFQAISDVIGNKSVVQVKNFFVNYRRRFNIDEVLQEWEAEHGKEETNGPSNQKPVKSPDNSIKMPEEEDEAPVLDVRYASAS
inactive: [1] -0.039 | filanesib 0.002 | zotarolimus -0.044 | idasanutlin 0 | alisertib 0.013 | [2] 0.003 | gefitinib -0.002 | [3] 0.015 | lapatinib 0.019 | pictilisib 0.005 | [4] 0.011 | crizotinib -0.033 | [5] 0.095 | [6] 0.071 | duvelisib 0.088 | gandotinib -0.046 | tozasertib 0.005 | [7] 0.041 | doramapimod 0.001 | ispinesib -0.031

RPS6KA2 isoform 2 (UniProt Q15349)
UniProt Q15349, sequence (Q15349 whole entry, looked up): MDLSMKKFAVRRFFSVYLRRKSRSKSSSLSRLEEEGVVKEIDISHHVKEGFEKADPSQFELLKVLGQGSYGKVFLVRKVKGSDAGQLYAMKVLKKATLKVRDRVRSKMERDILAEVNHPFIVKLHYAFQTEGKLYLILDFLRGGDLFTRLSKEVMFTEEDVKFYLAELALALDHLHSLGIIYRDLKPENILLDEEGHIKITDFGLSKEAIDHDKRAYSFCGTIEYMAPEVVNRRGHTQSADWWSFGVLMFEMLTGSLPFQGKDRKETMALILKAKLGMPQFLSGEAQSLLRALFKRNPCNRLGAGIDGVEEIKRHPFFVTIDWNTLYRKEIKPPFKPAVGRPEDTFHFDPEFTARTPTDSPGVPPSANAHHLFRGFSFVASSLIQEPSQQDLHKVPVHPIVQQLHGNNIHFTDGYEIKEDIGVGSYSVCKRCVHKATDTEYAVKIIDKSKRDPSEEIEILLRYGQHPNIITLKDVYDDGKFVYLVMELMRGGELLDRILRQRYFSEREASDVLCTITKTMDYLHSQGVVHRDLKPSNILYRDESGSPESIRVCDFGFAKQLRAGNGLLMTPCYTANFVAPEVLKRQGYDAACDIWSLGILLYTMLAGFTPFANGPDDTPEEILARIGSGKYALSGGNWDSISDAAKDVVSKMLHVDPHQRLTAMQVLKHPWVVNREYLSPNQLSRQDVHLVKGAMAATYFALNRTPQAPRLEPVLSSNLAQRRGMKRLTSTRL
inactive: [1] -0.023 | filanesib -0.006 | zotarolimus 0.016 | idasanutlin -0.033 | alisertib -0.052 | [2] -0.259 | gefitinib -0.078 | [3] 0.001 | lapatinib -0.011 | pictilisib -0.106 | [4] 0.026 | crizotinib -0.148 | [5] 0.128 | [6] -0.057 | duvelisib 0.047 | gandotinib -0.048 | tozasertib 0.042 | [7] 0.063 | doramapimod -0.057 | ispinesib -0.058
